The values below come from ChEMBL document CHEMBL3433997, “St. Jude Leishmania screening dataset” (2016).

Solute carrier family 2, facilitated glucose transporter member 1 (Homo sapiens), sequence (P11166 whole entry): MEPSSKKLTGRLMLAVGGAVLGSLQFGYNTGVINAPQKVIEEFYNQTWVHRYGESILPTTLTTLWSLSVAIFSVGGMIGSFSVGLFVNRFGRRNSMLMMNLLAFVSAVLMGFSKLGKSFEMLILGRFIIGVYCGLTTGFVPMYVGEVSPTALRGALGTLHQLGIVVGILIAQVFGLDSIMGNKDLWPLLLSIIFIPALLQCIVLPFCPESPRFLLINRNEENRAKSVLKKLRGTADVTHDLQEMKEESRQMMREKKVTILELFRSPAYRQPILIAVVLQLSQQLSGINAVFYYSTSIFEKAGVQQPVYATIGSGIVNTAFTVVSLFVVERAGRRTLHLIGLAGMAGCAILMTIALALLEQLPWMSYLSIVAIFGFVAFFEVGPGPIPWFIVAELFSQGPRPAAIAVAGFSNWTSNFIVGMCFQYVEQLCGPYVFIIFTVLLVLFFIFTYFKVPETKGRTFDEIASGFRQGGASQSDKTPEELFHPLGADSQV

The first experiment concerns the target Solute carrier family 2, facilitated glucose transporter member 1 (Homo sapiens) (UniProt P11166). In words: ST_JUDE_LEISH: Cytotoxicity at 2uM final concentration against transgenic Leishmania Mexicana promastigotes LmGLUT1 that are glucose transport deficient and complemented with the human glucose transporter GLUT1. Activity is measured by DNA content using SYBR green in vitro. In kind it is functional.
Broadly, the inhibition is the relative decrease from the control value, in per cent. For the molecule `FC(F)(F)Oc1ccc(-c2cnc3ccc(NCc4ccncc4)nn23)cc1`, the inhibition was found to be 2.41%.
Same read-out and setting: then `COc1ccc(-c2ccc(NC(=O)c3cccc(C#N)c3)cc2)cc1CN1CCCC(C(N)=O)C1` (stereo not given), with 3.09%; and `CCNc1cc(-c2cccc(OC)c2)nc(Nc2ccc(F)cc2)n1`, with 7.43%; and `Cc1ccccc1C1CCN(C2CCC(NC(=O)c3csc(-c4cccc(Cl)c4)n3)CC2)CC1` (stereo not given), with 9.21%.
On to `CCCCCCCNCCNc1cc(C)nc2ccccc12`, for which the inhibition was 2.03%.
With `CCC(CCON1C(N)=NC(N)=NC1(C)C)c1ccc(Cl)c(Cl)c1` (stereo not given), the inhibition was determined as 3.2%.
The same measure, in the same setting: the result for `COCCOc1cccc(CN2CCC(c3cc4nc(C)cc(C(F)(F)F)n4n3)C2)c1` (stereo not given) reads -2.12%; that for `CCCc1ccc(NC(=O)c2ccc(CN3CCCN(Cc4cccc(O)c4)CC3)cc2)cc1`, 3.2%; that for `O=C(NCCN1CCC(NC(=O)c2ccc(-c3ccccn3)s2)CC1)c1ccc(Cl)c(Cl)c1`, 3.53%.
As to `COc1ccc2nccc([C@@H](O)CN3CCC(NCCOc4ccncc4)CC3)c2c1`, the inhibition was -0.38%.
Still for that read-out and setting: then `Cc1ccc(Nc2nc(N/N=C/c3ccccc3[N+](=O)[O-])nc(Nc3ccc([N+](=O)[O-])cc3)n2)cc1C`, with 12.9%; and `CN(CCCNc1ccc(C(=O)Nc2ccc(C(F)(F)F)cc2)cc1[N+](=O)[O-])Cc1ccccc1`, with 1.17%; and `O=C(Nc1ccc(Oc2ccccc2)cc1)N(Cc1ccc(-c2ccc(CN3CCNCC3)cc2)cc1)C1CCN(Cc2ccccc2)CC1`, with -1.93%.
With `NC(=O)C1Cc2ccccc2CN1CC(=O)Nc1ccccc1Sc1ccccc1` (stereo not given), the inhibition was found to be 2.73%.
On to `CC(=O)Nc1ccc(COc2ccc(Nc3ccnc4cc(-c5ccccn5)ccc34)cc2)cc1`, for which the inhibition amounted to 3.41%.
The same measure, in the same setting: the result for `CC(=O)Nc1ccc(OCCCCN(Cc2ccccc2OC(F)(F)F)c2ccc(C(F)(F)F)c(C#N)c2)c(Cl)c1` reads 1.46%; that for `Cc1ccc(NC(=N)Nc2ncccc2OCc2c(F)cccc2Cl)cc1`, 7.2%; that for `COc1cc2c(cc1OC)CC(NCc1ccc(-c3ccc4nc[nH]c4c3)cc1)C2`, 5.26%.
Still for that read-out and setting: the result for `CC(C)c1ccc(N(CC(=O)N/N=C/c2ccc(C(F)(F)F)cc2)S(=O)(=O)c2ccc(C(F)(F)F)cc2)cc1` reads 4.88%; that for `CN1CCN(S(=O)(=O)c2ccc3nccc(Nc4ccc(Oc5ccccc5)cc4)c3c2)CC1`, -3.11%; that for `N#Cc1cccc(NC(=O)C2=C(CCc3ccc4c(c3)OCO4)NC(=O)NC2c2cccc(C#N)c2)c1` (stereo not given), -0.43%.
On the same count and under the same terms, the result for `COc1ccc(C2CC(c3cccs3)=NN2C(=O)c2ccccc2)cc1OC` (stereo not given) reads 6.92%.
For the molecule `O=C(Nc1cc(Cl)ccc1O)c1cnn2c(C(F)(F)F)cc(-c3cccs3)nc12`, the inhibition turned out to be 2.61%.
For the molecule `O=C(Nc1ccc(-c2nc3ccccc3[nH]2)cc1)C1CCCN(CC2CC2)C1` (stereo not given), the inhibition amounted to 12.9%.
As to `CC(=O)c1cc(N2CCCC2)ccc1N`, the inhibition was 2.5%.
Take `CC(C)Nc1cc(C(=O)N[C@@H](Cc2ccccc2)[C@H](O)CNC2CCOCC2)c(F)c(N2CCCCS2(=O)=O)c1`: the inhibition was determined as 6.75%.
Same read-out and setting: the result for `O=C(/C=C/c1cccc2c1OCO2)Nc1ccnc2ccncc12` reads 1.56%; that for `CCc1ccc(C2CCN(CCCCNC(=O)c3ccc(-c4ccc(C#N)cc4)cc3)CC2)c(OCCO)c1`, 0.42%; that for `CCCCc1ccc(NC(=O)Nc2ccc3c(c2)CCNCC3)cc1`, 0.82%.
Still for that read-out and setting: the result for `O=c1cc(NCCCNCc2ccc(C(F)(F)F)cc2F)[nH]c2ccccc12` reads 2.19%; that for `CCNc1cc(C(=O)N[C@@H](Cc2cccc(Cl)c2)[C@H](O)CNC(C)CCCC(C)C)cc(N2CCCCS2(=O)=O)c1` (stereo not given in full), -0.84%.
Regarding `COC(=O)c1ccc(-c2ccc(-c3cccnc3)cc2C)cc1`, the inhibition was determined as 91.7%.
Same read-out and setting: the result for `Cc1cccc2nc(-c3ccc(-c4ccc(CNCC(C)C)cc4)cc3)[nH]c12` reads 15.3%; that for `O=[N+]([O-])c1cc2c(cc1C=NNc1nc(=Nc3ccccc3)[nH]c(=Nc3ccccc3)[nH]1)OCO2`, 1.53%.
As for `CC(C)Cn1cc2c(ccc3nc(N)nc(N)c32)n1`, the inhibition turned out to be 1.25%.
The same measure, in the same setting: then `CCCCCCCCCCS(=O)(=O)N[C@H](COCc1cccc(Oc2ccccc2)c1)COP(=O)(O)OC`, with 0.47%; and `Brc1ccsc1-c1nc(NCCC(c2ccccc2)c2ccccc2)no1`, with -0.74%.
The same measure, in the same setting: then `Oc1cccc(Nc2nc(NCC3CCCO3)c3ccccc3n2)c1` (stereo not given), with 27%; and `COc1ccc2c(NN=Cc3ccccc3F)ccnc2c1`, with 3.28%.
Same read-out and setting: then `CCCCCN1CCC(NS(=O)(=O)c2ccc(C(=O)Nc3cccc(C(F)(F)F)c3)cc2)C1` (stereo not given), with 8.42%.

The target of the next experiment is Hexose transporter 1 (Plasmodium falciparum) (UniProt O97467). In words: ST_JUDE_LEISH: Cytotoxicity at 2uM final concentration against transgenic Leishmania Mexicana promastigotes LmPfHT that are glucose transport deficient and complemented with the Plasmodium falciparum hexose transporter. Activity is measured by DNA content using SYBR green in vitro. In kind it is functional.
For `FC(F)(F)Oc1ccc(-c2cnc3ccc(NCc4ccncc4)nn23)cc1`, the inhibition is 3.58%.
Same read-out and setting: then `COc1ccc(-c2ccc(NC(=O)c3cccc(C#N)c3)cc2)cc1CN1CCCC(C(N)=O)C1` (stereo not given), with 2.51%.
Turning to `CCNc1cc(-c2cccc(OC)c2)nc(Nc2ccc(F)cc2)n1`, the inhibition was found to be 7.1%.
Take `Cc1ccccc1C1CCN(C2CCC(NC(=O)c3csc(-c4cccc(Cl)c4)n3)CC2)CC1` (stereo not given): the inhibition is 12%.
Consider `CCCCCCCNCCNc1cc(C)nc2ccccc12`, for which the inhibition came to 7.41%.
On the same count and under the same terms, then `CCC(CCON1C(N)=NC(N)=NC1(C)C)c1ccc(Cl)c(Cl)c1` (stereo not given), with 3.06%; and `COCCOc1cccc(CN2CCC(c3cc4nc(C)cc(C(F)(F)F)n4n3)C2)c1` (stereo not given), with 4.65%.
On the same count and under the same terms, then `CCCc1ccc(NC(=O)c2ccc(CN3CCCN(Cc4cccc(O)c4)CC3)cc2)cc1`, with 2.61%.
As to `O=C(NCCN1CCC(NC(=O)c2ccc(-c3ccccn3)s2)CC1)c1ccc(Cl)c(Cl)c1`, the inhibition stood at 4.02%.
Same read-out and setting: then `COc1ccc2nccc([C@@H](O)CN3CCC(NCCOc4ccncc4)CC3)c2c1`, with 1.23%; and `Cc1ccc(Nc2nc(N/N=C/c3ccccc3[N+](=O)[O-])nc(Nc3ccc([N+](=O)[O-])cc3)n2)cc1C`, with 8.51%; and `CN(CCCNc1ccc(C(=O)Nc2ccc(C(F)(F)F)cc2)cc1[N+](=O)[O-])Cc1ccccc1`, with -0.19%.
Take `O=C(Nc1ccc(Oc2ccccc2)cc1)N(Cc1ccc(-c2ccc(CN3CCNCC3)cc2)cc1)C1CCN(Cc2ccccc2)CC1`: the inhibition is -1.14%.
Same read-out and setting: the result for `NC(=O)C1Cc2ccccc2CN1CC(=O)Nc1ccccc1Sc1ccccc1` (stereo not given) reads 2.07%; that for `CC(=O)Nc1ccc(COc2ccc(Nc3ccnc4cc(-c5ccccn5)ccc34)cc2)cc1`, 1.28%.
The same measure, in the same setting: the result for `CC(=O)Nc1ccc(OCCCCN(Cc2ccccc2OC(F)(F)F)c2ccc(C(F)(F)F)c(C#N)c2)c(Cl)c1` reads 4.12%; that for `Cc1ccc(NC(=N)Nc2ncccc2OCc2c(F)cccc2Cl)cc1`, 7.97%; that for `COc1cc2c(cc1OC)CC(NCc1ccc(-c3ccc4nc[nH]c4c3)cc1)C2`, 5.44%.
As to `CC(C)c1ccc(N(CC(=O)N/N=C/c2ccc(C(F)(F)F)cc2)S(=O)(=O)c2ccc(C(F)(F)F)cc2)cc1`, the inhibition stood at 2.56%.
On to `CN1CCN(S(=O)(=O)c2ccc3nccc(Nc4ccc(Oc5ccccc5)cc4)c3c2)CC1`, for which the inhibition is -1.4%.
With `N#Cc1cccc(NC(=O)C2=C(CCc3ccc4c(c3)OCO4)NC(=O)NC2c2cccc(C#N)c2)c1` (stereo not given), the inhibition is 0.52%.
On the same count and under the same terms, then `COc1ccc(C2CC(c3cccs3)=NN2C(=O)c2ccccc2)cc1OC` (stereo not given), with 1.98%; and `O=C(Nc1cc(Cl)ccc1O)c1cnn2c(C(F)(F)F)cc(-c3cccs3)nc12`, with 4.71%.
On the same count and under the same terms, the result for `O=C(Nc1ccc(-c2nc3ccccc3[nH]2)cc1)C1CCCN(CC2CC2)C1` (stereo not given) reads 10.8%; that for `CC(=O)c1cc(N2CCCC2)ccc1N`, 2.6%.
Turning to `CC(C)Nc1cc(C(=O)N[C@@H](Cc2ccccc2)[C@H](O)CNC2CCOCC2)c(F)c(N2CCCCS2(=O)=O)c1`, the inhibition is 5.16%.
The same measure, in the same setting: then `O=C(/C=C/c1cccc2c1OCO2)Nc1ccnc2ccncc12`, with 1.4%; and `CCc1ccc(C2CCN(CCCCNC(=O)c3ccc(-c4ccc(C#N)cc4)cc3)CC2)c(OCCO)c1`, with 3.19%.
On the same count and under the same terms, the result for `CCCCc1ccc(NC(=O)Nc2ccc3c(c2)CCNCC3)cc1` reads 2.05%.
The same measure, in the same setting: the result for `O=c1cc(NCCCNCc2ccc(C(F)(F)F)cc2F)[nH]c2ccccc12` reads 0.29%.
With `CCNc1cc(C(=O)N[C@@H](Cc2cccc(Cl)c2)[C@H](O)CNC(C)CCCC(C)C)cc(N2CCCCS2(=O)=O)c1` (stereo not given in full), the inhibition was -1.5%.
The same measure, in the same setting: then `COC(=O)c1ccc(-c2ccc(-c3cccnc3)cc2C)cc1`, with 90.5%; and `Cc1cccc2nc(-c3ccc(-c4ccc(CNCC(C)C)cc4)cc3)[nH]c12`, with 13.6%.
The same measure, in the same setting: then `O=[N+]([O-])c1cc2c(cc1C=NNc1nc(=Nc3ccccc3)[nH]c(=Nc3ccccc3)[nH]1)OCO2`, with 1.47%.
Still for that read-out and setting: the result for `CC(C)Cn1cc2c(ccc3nc(N)nc(N)c32)n1` reads 0.94%.
For `CCCCCCCCCCS(=O)(=O)N[C@H](COCc1cccc(Oc2ccccc2)c1)COP(=O)(O)OC`, the inhibition is 0.77%.
Same read-out and setting: the result for `Brc1ccsc1-c1nc(NCCC(c2ccccc2)c2ccccc2)no1` reads 0.55%; that for `Oc1cccc(Nc2nc(NCC3CCCO3)c3ccccc3n2)c1` (stereo not given), 24.8%.
On the same count and under the same terms, the result for `COc1ccc2c(NN=Cc3ccccc3F)ccnc2c1` reads 2.8%; that for `CCCCCN1CCC(NS(=O)(=O)c2ccc(C(=O)Nc3cccc(C(F)(F)F)c3)cc2)C1` (stereo not given), 2.22%.
